We go through eleven molecules from PubChem BioAssay (NCI).

This is part of a sample that, as a whole, favours compounds with a hit. Of some 83,000 tested, about 20% had one in any assay.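 Cell lines were cultured in 96-well plates, exposed to a single compound concentration, and assessed for percent growth 48 hours later.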 Values without a mark were called inactive. Active and inactive are the calls of the source. Rule for the calls: active = growth percent below 10; inactive = the rest.

Common to all, as to experiment: NCI-60 one-dose screen, 48 h (100 = growth as untreated, 0 = no growth, -100 = all killed)
Conditions in all cases: 10 µM unless noted

The subject of test [1] is HCT-15 colon.
Test [2] relates to HT29 colon.
In test [3] the test system is SNB-75 CNS.
Test [4] deals with SNB-19 CNS.
Test [5] deals with U251 CNS.
In test [6] the test system is PC-3 prostate.
Test [7] has as its system SK-MEL-5 melanoma.
Test [8] relates to UACC-62 melanoma.
Test [9] concerns LOX IMVI melanoma.
The subject of test [10] is SK-MEL-28 melanoma.

Take `CC(=O)Nc1cccc(-n2cnc3cc(-c4ccc(O)cc4)ccc32)c1`: the growth in test [1] was 24.8%; in test [2] it was 28.2%; in test [3], -31.7% (active); in test [4] it was 33.4%; in [5] it was 23.1%; in test [6] it was 35.7%. Further, the growth in test [7] is 28.3%; in test [8], 36.5%; in test [9] it was 36.6%; in [10], 78%.
Turning to `COC(=O)[C@@]1(C)CC[C@]2(C)CC[C@]3(C)C(=CC(=O)[C@@H]4[C@@]5(C)Cc6c(n(CC#CCN7CCN(C)CC7)c7ccccc67)C(C)(C)[C@@H]5CC[C@]43C)[C@@H]2C1`, the growth was 2.6% (active) in test [1]; 14.4% in [2]; 100% in test [3]; 54.3% in [4]; 57.5% in [5]; 62.1% in test [6]. Also, the growth in test [7] is 87.2%; in [8], 97.7%; in test [9], -91.6% (active); in test [10], 105%.
Turning to `O=c1cc(-c2ccccc2)nc2sc(-c3c[nH]c4ccc(F)cc34)nn12`, the growth in test [1] was 67.8%; in [2], 73.2%; in test [3], -37.9% (active); in [4] it was 77.5%; in test [5], 57.9%; in test [6], 64.9%. Moreover, the growth in [7] is 69.8%; in test [8] it was 68.1%; in test [9] it was 72%; in test [10], 67.7%.
On to `Nc1nc(-c2cccc([N+](=O)[O-])c2)c(N=Nc2ccccc2Cl)s1`, for which the growth was 48.9% in test [1]; 87.1% in test [2]; 76.8% in test [3]; 82% in test [4]; 43.9% in test [5]; 64.9% in test [6]. The growth in [7] was 80.8%; in [8], 71.6%; in test [9], 25.3%; in [10] it was 93.7%.
Regarding `CNC(=O)c1cc(Oc2ccc3nc(NC(=O)c4cc(C)cc(C)c4)sc3c2)ccn1`, the growth is 66.9% in [1]; 86% in test [2]; 85.5% in [3]; 81.3% in [4]; 89.3% in test [5]; 47.9% in test [6]. For the same molecule, the growth in [7] was 77.4%; in test [8] it was 76.9%; in test [9], 102%; in [10] it was 79.9%.
Regarding `CN(C)c1ncc(/C=C2\SC(=S)N(Cc3ccccc3Cl)C2=O)s1`, the growth is 84.6% in test [1]; 88.8% in test [2]; 88.1% in [3]; 78.6% in [4]; 42% in test [5]; 91.1% in test [6]. The growth in test [7] is 101%; in test [8], 94.6%; in test [9] it was 69.2%; in test [10], 104%.
With `COc1cnc2c(c1)C(=O)c1c-2n(CCCn2ccnc2)c(=O)c2cc(OC)c(OC)cc12`, the growth in [1] was -53.2% (active); in test [2], -56.1% (active); in [3], 12.4%; in [4] it was 14.9%; in test [5], -84.8% (active); in [6], -54.9% (active). In addition, the growth is -28.4% (active) in [7], -11% (active) in [8], -51.5% (active) in [9] and 45.5% in [10].
For `C=CCn1c(SCC(=O)Nc2cccc(C(=O)/C=C/c3cc(OC)c(OC)c(OC)c3)c2)nc2ccccc2c1=O`, the growth in test [1] is 11.6%; in test [2], -23.4% (active); in test [3], 33.9%; in [4], 53.8%; in [5] it was 9.44% (active); in test [6] it was 51.6%. For the same molecule, the growth in test [7] is 82.5%; in test [8], 48.8%; in test [9], 10%; in test [10], 83.8%.
Consider `CS(=O)c1nccc(-c2c(-c3ccc(F)c(OCc4ccc(F)cc4)c3)nc3sccn23)n1` (stereo not given), for which the growth in test [1] was 59.4%; in test [2], 27.9%; in test [3] it was 94.4%; in [4], 68.7%; in test [5] it was 96%; in test [6] it was -10.7% (active). The growth in test [7] was 100%; in test [8] it was 85.6%; in [9] it was 78.6%; in [10] it was 41.1%.
Turning to `COc1ccc2oc3c4[nH]c5ccccc5c4c4c(c3c2c1)C(=O)N(O)C4=O`, the growth in test [1] is 105%; in test [2] it was 104%; in test [3], 89.1%; in test [4], 95.2%; in test [5], 106%; in test [6] it was 85.8%. Moreover, the growth in test [7] was 101%; in test [8], 94.6%; in [9] it was 116%; in test [10] it was 106%.
With `O=C1Nc2cc(OC(F)(F)F)ccc2Oc2ccc(-c3ccnc(N4CC[C@H](O)C4)c3)cc21`, the growth in test [1] is -30.6% (active); in [2], -58.7% (active); in test [3], -6% (active); in [4], 35.9%; in test [5], 4.76% (active); in test [6], 15%. In addition, the growth in test [7] is -58.4% (active); in [8] it was 28.8%; in test [9] it was 3.23% (active); in [10], 24.6%.
